According to PubChem BioAssay AID624330 (Southern Research Specialized Biocontainment Screening …, 2012):
The whole screen tested about 340,000 compounds, of which about 2,100 (0.62%) were called active.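 How the source made its calls: active means first-screen hits whose inhibition reached a set limit at any dose in the follow-up dose series; inconclusive means inhibition above the set first-screen limit but never retested; inactive means the rest.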 Not all results are given here. Entries with a potency or affinity are not part of this list.

Each compound was assayed against Rac GTPase-activating protein 1 (Homo sapiens) (UniProt Q9H0H5) (assay: MgcRacGAP GTPase-activating activity inhibitors, confirmation, biochemical, ADP Hunter fluorescence, primary and confirmatory (AID 624330;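 further: fluorescence reports GDP produced by GAP-driven GTP hydrolysis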)). Conditions: MgcRacGAP-stimulated Rac1 GTP hydrolysis, at 30 µM, active compounds read high, GST-tagged Rac1 F28L mutant substrate.
Rac GTPase-activating protein 1 (Homo sapiens), sequence (Q9H0H5 whole entry, looked up): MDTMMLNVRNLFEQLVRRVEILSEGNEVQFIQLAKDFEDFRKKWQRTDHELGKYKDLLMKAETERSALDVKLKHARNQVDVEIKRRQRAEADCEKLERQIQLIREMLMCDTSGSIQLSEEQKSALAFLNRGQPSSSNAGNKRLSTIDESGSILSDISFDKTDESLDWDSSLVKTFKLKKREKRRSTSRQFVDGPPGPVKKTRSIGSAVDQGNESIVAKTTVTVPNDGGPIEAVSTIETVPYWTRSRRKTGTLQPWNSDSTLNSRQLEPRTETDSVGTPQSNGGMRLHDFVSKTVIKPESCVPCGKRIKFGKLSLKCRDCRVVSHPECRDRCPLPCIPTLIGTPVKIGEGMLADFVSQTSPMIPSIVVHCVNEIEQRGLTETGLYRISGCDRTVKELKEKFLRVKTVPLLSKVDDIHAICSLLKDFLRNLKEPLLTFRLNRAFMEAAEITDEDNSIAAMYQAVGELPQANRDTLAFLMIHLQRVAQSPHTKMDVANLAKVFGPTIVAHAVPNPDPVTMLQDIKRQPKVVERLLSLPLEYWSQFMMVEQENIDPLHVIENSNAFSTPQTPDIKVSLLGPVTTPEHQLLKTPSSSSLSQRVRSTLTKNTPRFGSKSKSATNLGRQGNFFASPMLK

| Structure (SMILES) | inhibition |
| --- | --- |
| COc1cc(/C=N/NC(=O)c2ccc(NC(=O)C3CCCCC3)cc2)ccc1O | 8.05% (inactive) |
| COc1cc(/C=N/NC(=O)c2ccc(NC(=O)C3CC3)cc2)ccc1OC(C)=O | 7.67% (inactive) |
| CCn1cc(/C=C(\NC(=O)c2ccccc2)C(=O)NCCCN2CCOCC2)c2ccccc21 | 13% (inactive) |
| COc1ccc(/[N+]([O-])=C/c2ccco2)cc1 | 9.73% (inactive) |
| CC(C)CNC(=O)NC(=O)COC(=O)c1cc(F)cc(F)c1 | 2.44% (inactive) |
| C/C(=N/NC(=O)CSc1nc2ccccc2n1C)c1ccco1 | 7.14% (inactive) |
| CC(=NNC(=O)CSc1nc2ccccc2o1)c1ccco1 | 3.04% (inactive) |
| COc1cc(/C=N/NC(=O)CSc2nc3ccccc3n2C)cc(OC)c1OC | -9.37% (inactive) |
| CCn1c(SCC(=O)N/N=C/c2ccc(O)c(OC)c2)nc2ccccc21 | 12% (inactive) |
| C/C(=N/NC(=O)CSc1nc2ccccc2n1C)c1ccncc1 | 8.72% (inactive) |
| C/C(=N\NC(=O)CSc1nc2ccccc2o1)c1cccc(O)c1 | 10.7% (inactive) |
| COc1ccccc1C(=O)NC(CCSC)C(=O)NCC(c1ccco1)N(C)C (configuration not stated) | 10.1% (inactive) |
| O=C(O)c1ccc(N2CCS(=O)(=O)CC2)cc1 | 2.19% (inactive) |
| CON(C)c1nc(NCC(C)C)nc(OCC#N)n1 | -6.48% (inactive) |
| CCn1c(=O)c2cc(C(=O)N3CCN(C)CC3)sc2c2ccccc21 | 7.75% (inactive) |
| COc1ccc(NC(=O)CC2S/C(=N\c3nccs3)N(C)C2=O)cc1 (configuration not stated) | 13.7% (inactive) |
| COc1cc2nncc(SC)c2cc1OC | 8.55% (inactive) |
| CCCn1c(SCC(=O)N(CC)c2c(N)n(Cc3ccccc3)c(=O)[nH]c2=O)nnc1-c1ccncc1 | -0.81% (inactive) |
| COc1ccc(OCCCC(=O)NCCc2ccc(OC)c(OC)c2)cc1 | 5.19% (inactive) |
| O=C(CNCc1cccnc1)Nc1cc(C(F)(F)F)ccc1N1CCOCC1 | 28.2% (inactive) |
| CCC(=O)Nc1cc(C(F)(F)F)ccc1N1CCOCC1 | -1.84% (inactive) |
| O=C(c1cc(Br)c[nH]1)N1CCSCC1 | 9.76% (inactive) |
| COc1ccc(CN2CCN(C3CCOCC3)CC2CCO)c(C)c1C (configuration not stated) | 13% (inactive) |
| COc1cc(C2=NOC(C(=O)N3CCOCC3)C2)cc(OC)c1OC (configuration not stated) | 7.04% (inactive) |
| OCCN1CCN(CCCN2c3ccccc3Sc3ccc(C(F)(F)F)cc32)CC1 | 3.74% (inactive) |
| OCCN1CCN(C(=S)Nc2cccc(C(F)(F)F)c2)CC1 | 24% (inactive) |
| C[C@@H]1CN([C@@H](C)CO)C(=O)c2cc(Br)cnc2O[C@H]1CN(C)C(=O)CCN1CCCCC1 | 14.8% (inactive) |
